Data taken from PubChem BioAssay AID493244 (The Scripps Research Institute Molecular Screening Center, 2011).
The whole screen tested about 340,000 compounds, of which about 390 (0.11%) were called active. The sample as a whole holds a higher share of actives than the screen did. Values without a mark were called inactive.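 Rule for the calls: active = inhibition above the mean inhibition of all tested compounds plus 3 SD (cut at about 17% in these data); inactive = the rest.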

Target: Troponin I, cardiac muscle (Homo sapiens) + Troponin T, cardiac muscle (Homo sapiens) + Troponin C, slow skeletal and cardiac muscles (Homo sapiens) (UniProt P19429+P45379+P63316)
Test: calcium desensitizers of cardiac thin filaments – biochemical, IANBD-TnC fluorescence, EC70 calcium, primary screen (AID 493244);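 note: assay run at fixed EC70 calcium of 1.6 mM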
Settings: IANBD-labeled cardiac RTF, Ca2+ fluorescence; at 7.15 µM; stronger effect = higher value

SMILES | inhibition
CN(C)c1ccc(NC(=O)CN2C3CCCC2CC(NC(=O)c2ccccc2)C3)cc1 (centres undefined) | 1.88%
CCCC/S(C)=N/S(=O)(=O)c1ccc(C)cc1 (centres undefined) | -2.27%
CCCn1c(=O)c(-c2ccccc2)c(O)c2ccccc21 | -0.9%
C=CCNC(=O)COC(=O)c1ccccc1C(=O)N(C)C1CCCCC1 | 18.3% (active)
Cc1nnc(NC(=O)CCC(=O)N2CCC(C)CC2)s1 | -6.77%
CC(=O)c1nn(-c2cccc(C(F)(F)F)c2)c(=O)[nH]c1=O | -1.11%
Cc1ccc(NC(=O)C2CC2)cc1S(=O)(=O)N1CCOCC1 | 5.9%
Cc1ccc2c(c1)C1C[N+](C)(CC(=O)c3ccccc3)CCC1N2C(=O)c1ccccc1Cl (centres undefined) | -13.7%
COc1ccc2c(c1)cc1n2CCN=C1NN | -7.01%
COc1cccc(N(CC(=O)NC2CCCCCC2)S(=O)(=O)c2ccccc2)c1 | -9.96%
O=C(COC(=O)c1ccccc1Cl)NC1CCCCCCC1 | 3.26%
COc1cc(OC)cc(C(=O)NCC(=O)OCC(=O)NC(C)CCc2ccccc2)c1 (centres undefined) | -1.01%
N#CCCn1ncc2ccccc21 | -17%
Cc1cc(NC(=O)CCC(=O)N(CC(=O)NC2CCCC2)c2ccc(F)cc2)no1 | -0.21%
NC1=NC(c2ccc([N+](=O)[O-])cc2)N(c2ccc(F)cc2)C(N)=N1 (centres undefined) | 4.59%
Cc1oc2cc(Br)c(O)c(Br)c2c1C(=O)c1ccccc1 | -3.49%
CC1(c2ccc3ccccc3c2)NC(=O)NC1=O (centres undefined) | -8.57%
Cc1ccc(S(=O)(=O)N2CC(O)C[C@H]2C(=O)OCC(=O)Nc2ccc(N3CCOCC3)cc2)cc1C (some centres undefined) | -9.94%
CC(C)(CNC(=O)c1ccc(Cl)c(S(=O)(=O)N2CCc3ccccc3C2)c1)N1CCOCC1 | -11.2%
Cc1cc(NC(=O)CCC(=O)N(CC(=O)NCC2CCCO2)c2ccccc2)no1 (centres undefined) | 18.5% (active)
COC(=O)CCc1sc(Nc2ccc(Br)cc2)nc1-c1ccc(OC)cc1 | 20.8% (active)
COc1ccc(CNC(=O)CN2C(=O)c3ccccc3S2(=O)=O)cc1 | -0.78%
O=C(CN1CCOCC1)Nc1cccc([N+](=O)[O-])c1 | -4.8%
COC(C(=O)Nc1ccc(S(=O)(=O)Nc2ccc(C)c(C)c2)cc1)c1ccccc1 (centres undefined) | -0.7%
